Test results as given in PubChem BioAssay AID1159580 (chemical genetic matrix, 2015).
In all, about 5,500 compounds went through this assay and about 2,000 (36%) were called active. Inconclusive results (about 18%) are left out. No stated cut-off is given here; in the data, active means normalized growth mostly below about 0.91 (no sharp cut-off); inconclusive means no clear call, values can overlap the other calls; inactive means mostly above about 0.92. The list shows a part of the results.

Assay: chemical genetic growth profiling, strain panel (AID 1159580);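 further: tested at 20 µM; growth read once vehicle control cultures reached saturation at 30 °C; 1 = growth at the plate median or of vehicle wells; lower values mean less growth of the strain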
Details: S. cerevisiae deletion strains, growth OD

Measured: normalized growth

CC(C)(O)[C@@H]1CC[C@](C)([C@H]2[C@@H](O)C[C@@]3(C)C4C[C@H](O[C@@H]5O[C@H](CO)[C@@H](O)[C@H](O)[C@H]5O)C5C(C)(C)[C@@H](O[C@@H]6OC[C@@H](O)[C@H](O)[C@H]6O)CC[C@@]56C[C@@]46CC[C@]23C)O1 (stereo not given in full)
inactive: locus YAL021C, strain ccr4, hits give low values 0.988 | locus YAL026C, strain drs2, hits give low values 0.986 | locus YAL030W, strain snc1, hits give low values 0.99 | locus YBL061C, strain skt5, hits give low values 0.999 | locus YBR009C, strain hhf1, hits give low values 1.01 | locus YBR023C, strain chs3, hits give low values 0.998 | locus YBR171W, strain sec66, hits give low values 0.989 | locus YBR231C, strain swc5, hits give low values 1 | locus YBR279W, strain paf1, hits give low values 0.991 | locus YCL011C, strain gbp2, hits give low values 0.995 | locus YCL016C, strain dcc1, hits give low values 1 | locus YCL061C, strain MRC1, hits give low values 1 | locus YCL069W, strain vba3, hits give low values 0.981 | locus YCR088W, strain abp1, hits give low values 0.986 | locus YDL005C, strain med2, hits give low values 0.977 | locus YDL040C, strain nat1, hits give low values 0.985 | locus YDR001C, strain nth1, hits give low values 0.991 | locus YDR069C, strain doa4, hits give low values 0.975 | locus YDR137W, strain rgp1, hits give low values 1.04 | locus YDR159W, strain sac3, hits give low values 0.966 | locus YDR195W, strain ref2 0.931 | locus YDR297W, strain sur2, hits give low values 1 | locus YDR334W, strain swr1, hits give low values 0.959 | locus YDR335W, strain msn5, hits give low values 0.986 | locus YDR392W, strain spt3, hits give low values 0.997 | locus YEL003W, strain gim4, hits give low values 0.991 | locus YEL037C, strain rad23, hits give low values 0.974 | locus YEL061C, strain CIN8 (second series), hits give low values 0.985 | locus YER015W, strain faa2, hits give low values 0.998 | locus YER016W, strain bim1, hits give low values 1 | locus YER111C, strain swi4, hits give low values 0.979 | locus YER155C, strain BEM2 (second series), hits give low values 1 | locus YFR010W, strain ubp6, hits give low values 0.989 | locus YGL167C, strain pmr1, hits give low values 0.979 | locus YGL173C, strain kem1, hits give low values 0.99 | locus YGL227W, strain vid30, hits give low values 0.999 | locus YGL240W, strain doc1, hits give low values 1 | locus YGL253W, strain hxk2, hits give low values 0.988 | locus YHR013C, strain ard1, hits give low values 0.976 | locus YHR027C, strain rpn1, hits give low values 0.998 | locus YHR030C, strain SLT2, hits give low values 0.954 | locus YHR079C, strain IRE1, hits give low values 0.96 | locus YHR142W, strain chs7, hits give low values 0.978 | locus YJL092W, strain hpr5, hits give low values 0.995 | locus YJL095W, strain BCK1 (second series), hits give low values 0.981 | locus YJL095W, strain BCK1, hits give low values 1.05 | locus YJL115W, strain asf1, hits give low values 0.978 | locus YJL129C, strain trk1, hits give low values 0.989 | locus YJL154C, strain vps35, hits give low values 0.972 | locus YJL164C, strain tpk1, hits give low values 1 | locus YJL166W, strain qcr8, hits give low values 0.987 | locus YJL187C, strain SWE1, hits give low values 0.993 | locus YJR066W, strain TOR1, hits give low values 0.92 | locus YKL160W, strain elf1, hits give low values 0.996 | locus YKR026C, strain gcn3, hits give low values 0.992 | locus YKR091W, strain srl3, hits give low values 0.993 | locus YLL001W, strain dnm1, hits give low values 1 | locus YLL026W, hits give low values 1 | locus YLL041C, strain sdh2, hits give low values 0.98 | locus YLR027C, strain aat2, hits give low values 1.02 | locus YLR113W, strain HOG1, hits give low values 1.1 | locus YLR221C, strain rsa3, hits give low values 1 | locus YLR258W, strain gsy2, hits give low values 0.979 | locus YLR262C, strain YPT6 (second series), hits give low values 0.998 | locus YLR320W, strain mms22, hits give low values 0.996 | locus YLR342W, strain FKS1, hits give low values 1 | locus YLR357W, strain rsc2, hits give low values 0.967 | locus YLR370C, strain arc18, hits give low values 0.986 | locus YLR384C, strain iki3, hits give low values 1 | locus YML120C, strain ndi1, hits give low values 0.98 | locus YMR058W, strain fet3, hits give low values 0.994 | locus YMR125W, strain sto1, hits give low values 0.984 | locus YMR129W, hits give low values 0.995 | locus YMR205C, strain PFK2, hits give low values 0.976 | locus YMR231W, strain pep5, hits give low values 0.991 | locus YNL071W, strain lat1, hits give low values 0.972 | locus YNL183C, strain NPR1, hits give low values 0.985 | locus YNL209W, strain ssb2, hits give low values 0.987 | locus YNL248C, strain rpa49, hits give low values 0.981 | locus YNL322C, strain KRE1 (second series), hits give low values 0.989 | locus YNR049C, strain mso1, hits give low values 0.994 | locus YOR001W, strain rrp6, hits give low values 0.972 | locus YOR070C, strain gyp1, hits give low values 1 | locus YOR080W, strain dia2, hits give low values 0.987 | locus YOR083W, strain WHI5, hits give low values 1 | locus YOR106W, strain vam3, hits give low values 0.99 | locus YOR231W, strain MKK1, hits give low values 0.95 | locus YOR265W, strain rbl2, hits give low values 0.993 | locus YOR270C, strain vph1, hits give low values 0.793 | locus YOR290C, strain snf2, hits give low values 1.01 | locus YPL051W, strain arl3, hits give low values 1.01 | locus YPL078C, strain atp4, hits give low values 0.975 | locus YPL106C, strain sse1, hits give low values 0.975 | locus YPL240C, strain hsp82, hits give low values 0.989 | locus YPL256C, strain CLN2, hits give low values 0.974
